From PubChem BioAssay AID1347383 (Zoeller Lab, School of Medicine, Boston University, 2020)
Active and inactive are the calls of the source.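 Rule for the calls: active = cell survival after UV exposure 2 SD above solvent-only control wells at 10 µM, confirmed on one or two repeats; inactive = the rest.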

test: protection of CHO cells from pyrene-fatty acid UV killing, primary screen, phospholipid biosynthesis inhibitor project, ZR-82 cells, Analyticon library, screen 2 (AID 1347383); conditions: ZR-82 CHO cells, CellTiter Blue, at 10 µM; peroxisome-deficient CHO-K1 variant, with DGAT-1, DGAT-2 and ACAT inhibitors unless noted;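 note: survival reflects blocked phospholipid synthesis cutting uptake of the phototoxic fatty acid; compound and fatty acid exposure 3 h then viability read next day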

| SMILES | outcome |
| --- | --- |
| COc1cc(C2c3cc4c(c(O)c3CC3COC(=O)C32)OCO4)cc(OC)c1O (stereo not drawn) | inactive [setting not given] |
| C=CCc1cc(OC)c2c(c1)OCO2 | inactive [setting not given] |
| C=C(C)[C@H]1CCC(C)=C[C@@H]1c1c(O)cc(CCCCC)c(C(=O)O)c1O | inactive |
| COc1ccc([C@@]23CC[C@H](O)C[C@@H]2N(C)CC3)cc1OC | inactive |
| C[C@]12CC[C@H](O[C@@H]3O[C@H](CO)[C@@H](O)[C@H](O)[C@H]3O)CC1CC[C@@H]1C2CC[C@]2(C)[C@@H](C3=CC(=O)OC3)CC[C@]12O (stereo partly drawn) | inactive |
| CC(C)[C@@H](C)/C=C/[C@@H](C)[C@H]1CC[C@@H]2[C@]1(C)CCC1[C@]23C=C[C@]2(C[C@@H](O)CC[C@]12C)OO3 (stereo partly drawn) | inactive |
| COc1ccc2c3c([nH]c2c1)C(C)=NCC3 | inactive [setting not given] |
| CCC1C2CC3C4N(C)c5ccccc5C45CC(C2C5O)N3C1O (stereo not drawn) | inactive [setting not given] |
| COc1ccc(C23C=C4C5CC6(O)CC7N(CCC57c5ccc(OC)c(OC)c5)C4(CC2NCC3)O6)cc1OC (stereo not drawn) | inactive |
| CC(C)=CCOc1c2occc2cc2ccc(=O)oc12 | inactive [setting not given] |
| CC(=O)O[C@H]1C(=O)[C@]2(C)C(O)C[C@H]3OC[C@@]3(OC(C)=O)[C@H]2[C@H](OC(=O)c2ccccc2)[C@]2(O)C[C@H](O)C(C)=C1C2(C)C (stereo partly drawn) | inactive |
| CCC1CC2CN3CCc4c([nH]c5ccccc45)C(C(=O)OC)(C2)C13 (stereo not drawn) | inactive |
| CC1(C)C=C2C(=O)C(C)(C)C(=O)C(C)(C)C2(O)OO1 (stereo not drawn) | inactive |
| COc1cc2c(cc1OC)[C@@]13CCN4CC5=CCO[C@H]6CC(=O)N2[C@H]1[C@H]6[C@H]5C[C@H]43 | inactive [setting not given] |
| CC1CC(C)C(=O)C(C(O)CC2CC(=O)NC(=O)C2)C1 (stereo not drawn) | inactive |
| C/C=C(\C)[C@H](O)[C@H](C)/C=C(C)/C=C/C/C(C)=C/Cc1[nH]c(OC)c(OC)c(=O)c1C | inactive |
| CC#CC#Cc1ccc(C#CC(O)COC(C)=O)s1 (stereo not drawn) | inactive |
| COc1ccc(/C=C/c2cc(O)cc(O)c2)cc1 | inactive [setting not given] |
| COc1ccc([C@@]23CC[C@@H](O)C[C@@H]2N(C)CC3)cc1OC | inactive |
| Oc1cc(O)cc(/C=C/c2ccc(O)cc2O)c1 | inactive |
| C[C@]12CC[C@@H](O[C@@H]3O[C@H](CO)[C@@H](O)[C@H](O)[C@H]3O)C[C@@]1(O)CCC1C2CC[C@]2(C)[C@@H](C3=CC(=O)OC3)CC[C@]12O (stereo partly drawn) | inactive |
| CO[C@H]1[C@H](O)[C@H](O[C@H]2CC[C@]3(C=O)C4CC[C@]5(C)[C@H](C6=CC(=O)OC6)CC[C@]5(O)C4CC[C@@H]3C2)O[C@@H](C)[C@@H]1O (stereo partly drawn) | inactive |
| COC1CC(O[C@H]2CC[C@]3(C)C4CC[C@]5(C)[C@@H](C6=CC(=O)OC6)CC[C@]5(O)[C@@H]4CC[C@]3(O)C2)OC(C)C1O (stereo partly drawn) | inactive |
| CN1Cc2c(ccc3c2OCO3)[C@@H]2[C@H]1c1cc3c(cc1C[C@@H]2O)OCO3 | inactive |
| CC[C@H]1CN2CC[C@H]1C[C@@H]2[C@@H](O)c1ccnc2ccc(OC)cc12 | inactive |
| CC1(C)C=Cc2c(ccc3c4c([nH]c23)C(C)(C)C2CC35CCCN3C(=O)C2(C4)NC5=O)O1 (stereo not drawn) | inactive |
| CC1(C)OC1COc1c2occc2cc2ccc(=O)oc12 (stereo not drawn) | inactive |
| CC1=CC2/C=C(\C)CCC(O)C(O)/C=C/C(=O)C23C(=O)NC(CC(C)C)C3C1C (stereo not drawn) | inactive |
